Where “and” joins values, the source holds several entries; their conditions need not be identical. Identical values can stand only once. Inconclusive results are not listed. Where a call stands in place of a potency, no number is given. Calls of active or inactive are those of the source. Unless noted, calls follow the shape of the dose curve; as a rule, active = well fitted curve in the direction sought with a large enough effect; inconclusive = small, poorly fitted or top-dose-only effect, or another doubt; inactive = no such curve, though single readings can be large; an effect the other way counts as inactive or inconclusive.
Tests used:
[1] = target: Voltage-gated inwardly rectifying potassium channel KCNH2 (Homo sapiens) (UniProt Q12809); test: qHTS Assay for Small Molecule Inhibitors of the Human hERG Channel Activity (AID 588834);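 also: lower thallium flux fluorescence means stronger hERG block; nearly all actives have a fitted effect of over 50% in size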; also: potency is read from the fitted curve at half-maximal effect
Sequence of Voltage-gated inwardly rectifying potassium channel KCNH2 (Homo sapiens) (Q12809 whole entry, looked up): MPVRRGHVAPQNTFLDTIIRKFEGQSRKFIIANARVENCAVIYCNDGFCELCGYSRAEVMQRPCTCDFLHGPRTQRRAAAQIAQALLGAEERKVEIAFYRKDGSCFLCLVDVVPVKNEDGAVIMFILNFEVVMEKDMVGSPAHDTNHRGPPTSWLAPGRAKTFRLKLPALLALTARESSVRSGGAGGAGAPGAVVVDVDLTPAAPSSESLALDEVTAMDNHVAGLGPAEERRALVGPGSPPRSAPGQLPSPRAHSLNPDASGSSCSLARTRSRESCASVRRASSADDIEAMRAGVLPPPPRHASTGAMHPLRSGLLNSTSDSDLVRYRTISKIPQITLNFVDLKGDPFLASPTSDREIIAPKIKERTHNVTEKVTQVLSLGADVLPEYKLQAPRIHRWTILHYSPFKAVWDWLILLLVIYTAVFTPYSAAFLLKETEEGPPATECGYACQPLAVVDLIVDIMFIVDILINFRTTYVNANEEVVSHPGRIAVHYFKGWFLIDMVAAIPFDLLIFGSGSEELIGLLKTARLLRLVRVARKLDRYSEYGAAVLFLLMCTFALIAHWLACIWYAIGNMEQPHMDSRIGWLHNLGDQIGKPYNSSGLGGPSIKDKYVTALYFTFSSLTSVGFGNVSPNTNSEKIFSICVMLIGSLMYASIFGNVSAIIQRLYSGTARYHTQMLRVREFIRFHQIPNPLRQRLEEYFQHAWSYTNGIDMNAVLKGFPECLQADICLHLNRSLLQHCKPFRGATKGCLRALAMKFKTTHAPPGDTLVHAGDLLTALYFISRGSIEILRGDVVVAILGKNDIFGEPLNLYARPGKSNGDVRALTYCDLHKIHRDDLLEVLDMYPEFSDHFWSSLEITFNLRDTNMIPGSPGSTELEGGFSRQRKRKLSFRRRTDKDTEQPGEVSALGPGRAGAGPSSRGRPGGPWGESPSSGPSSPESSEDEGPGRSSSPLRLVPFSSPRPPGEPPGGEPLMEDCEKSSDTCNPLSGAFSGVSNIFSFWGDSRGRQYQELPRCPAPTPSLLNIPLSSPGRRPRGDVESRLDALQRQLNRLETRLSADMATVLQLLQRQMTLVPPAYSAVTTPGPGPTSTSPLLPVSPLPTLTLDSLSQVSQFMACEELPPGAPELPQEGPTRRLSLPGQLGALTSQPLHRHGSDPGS
Summary of the method: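 U2OS cells BacMam-transduced with hERG, 2000 cells/well, compound ~10 min at 37 °C before stimulation buffer. FluxOR thallium flux fluorescence read kinetically on FDSS; decrease indicates block; AC50 from Hill fits.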

[2] = target: Luciferin 4-monooxygenase (Photinus pyralis) (UniProt P08659); test: Biochemical firefly luciferase enzyme assay for NPC (AID 624030); also: nearly all actives have a fitted effect of over 70% in size; also: potency is read from the fitted curve at half-maximal effect
Sequence of Luciferin 4-monooxygenase (Photinus pyralis) (P08659 whole entry, looked up): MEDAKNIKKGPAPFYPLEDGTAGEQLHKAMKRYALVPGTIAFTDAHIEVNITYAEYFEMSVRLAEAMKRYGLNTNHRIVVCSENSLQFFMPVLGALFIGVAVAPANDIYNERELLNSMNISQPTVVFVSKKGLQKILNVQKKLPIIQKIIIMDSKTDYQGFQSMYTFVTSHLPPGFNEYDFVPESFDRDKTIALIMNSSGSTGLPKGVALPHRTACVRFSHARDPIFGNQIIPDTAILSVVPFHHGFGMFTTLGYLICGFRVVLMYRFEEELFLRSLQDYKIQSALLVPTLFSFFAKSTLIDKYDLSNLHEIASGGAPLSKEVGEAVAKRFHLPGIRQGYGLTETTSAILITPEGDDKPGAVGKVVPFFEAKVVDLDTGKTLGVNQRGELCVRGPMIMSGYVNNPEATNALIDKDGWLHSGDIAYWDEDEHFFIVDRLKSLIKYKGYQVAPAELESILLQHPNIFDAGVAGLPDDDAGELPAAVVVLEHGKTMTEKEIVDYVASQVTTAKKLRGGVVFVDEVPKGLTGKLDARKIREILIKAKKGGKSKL
Summary of the method: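 Direct inhibition of firefly luciferase enzyme (10 nM final, 50 mM Tris Acetate) assessed by luminescence within 5 minutes. Percent activity scaled between DMSO and PTC124 positive control, with concentration-effect curves classified by fit quality and response.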

[3] = S16 Schwann cell viability assay (CellTiter-Glo assay) (AID 624031);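 also: cellular ATP luminescence as a viability measure; series mostly up to about 58 µM; nearly all actives have a fitted effect of over 70% in size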
Summary of the method: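 Luminescent ATP read-out (CellTiter-Glo) after 24 h compound exposure of native S16 rat Schwann cells at 37 °C. Signals were normalized between cell-free wells and DMSO-treated cells, set as 0% activity.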

[4] = S16 Schwann cell PMP22 intronic element firefly luciferase assay (AID 624032); also: series mostly up to about 58 µM; nearly all actives have a fitted effect of over 30% in size
Summary of the method: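 Luciferase reporter of PMP22 intronic-element expression in stably transfected S16 rat Schwann cells, read by ONE-Glo luminescence after 24 h compound exposure at 37 C. Activity scaled between DMSO (0%) and positive-control PTC124; concentration-effect curves quality-classified.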

[5] = target: Thyroid hormone receptor beta (Homo sapiens) (UniProt P10828); test: qHTS assay for small molecule agonists of thyroid hormone receptor beta signaling (AID 588545; calls by dose curve)
Sequence of Thyroid hormone receptor beta (Homo sapiens) (P10828 whole entry, looked up): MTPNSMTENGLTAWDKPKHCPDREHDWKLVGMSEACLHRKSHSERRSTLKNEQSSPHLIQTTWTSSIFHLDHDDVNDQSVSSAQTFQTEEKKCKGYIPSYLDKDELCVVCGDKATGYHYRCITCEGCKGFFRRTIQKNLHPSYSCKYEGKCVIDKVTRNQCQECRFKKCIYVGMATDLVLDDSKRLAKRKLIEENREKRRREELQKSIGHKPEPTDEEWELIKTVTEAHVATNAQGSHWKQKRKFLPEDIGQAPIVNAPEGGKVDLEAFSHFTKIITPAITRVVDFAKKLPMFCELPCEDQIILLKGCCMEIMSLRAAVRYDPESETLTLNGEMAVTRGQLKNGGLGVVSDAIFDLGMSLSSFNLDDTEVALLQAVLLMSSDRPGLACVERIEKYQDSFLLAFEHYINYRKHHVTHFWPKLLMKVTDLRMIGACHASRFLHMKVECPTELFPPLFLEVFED
Summary of the method: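 TR-UAS-bla-GripTite HEK 293 cells in medium with 2% charcoal/dextran FBS, 0.1 mM NEAA and 1 mM sodium pyruvate were treated with titrated compounds for 18 hrs at 37 C. Beta-lactamase reporter was read with CCF4 dye (ex 405, em 460/530 nm); EC50 from Hill fits.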

[6] = target: Thyroid hormone receptor beta (Homo sapiens) (UniProt P10828); test: qHTS assay for small molecule antagonists of thyroid hormone receptor beta signaling (AID 588547; active = well fitted inhibition curve with a large enough effect in the signal ratio, with a control signal flat, not every such curve was filed as active; the % refers to the signal ratio;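 also: cells stimulated with 0.4 nM T3 agonist during compound exposure; series mostly up to about 77 µM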); settings: TR-UAS-bla HEK293, beta-lactamase ratio, antagonist mode, 18 h
Summary of the method: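 Inhibition of T3-driven (0.4nM final) beta-lactamase reporter activity was measured over 0.59 nM to 92 uM compound after 18 h at 37 C. The cells were GripTite HEK293 TR-UAS-bla in charcoal/dextran-stripped serum, with CCF4 ratio read-out and IC50 from Hill fits.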

[7] = target: Retinoic acid receptor RXR-alpha (Homo sapiens) (UniProt P19793); test: qHTS assay for small molecule agonists of retinoid X receptor alpha signaling (AID 588544; calls by dose curve)
Sequence of Retinoic acid receptor RXR-alpha (Homo sapiens) (P19793 whole entry, looked up): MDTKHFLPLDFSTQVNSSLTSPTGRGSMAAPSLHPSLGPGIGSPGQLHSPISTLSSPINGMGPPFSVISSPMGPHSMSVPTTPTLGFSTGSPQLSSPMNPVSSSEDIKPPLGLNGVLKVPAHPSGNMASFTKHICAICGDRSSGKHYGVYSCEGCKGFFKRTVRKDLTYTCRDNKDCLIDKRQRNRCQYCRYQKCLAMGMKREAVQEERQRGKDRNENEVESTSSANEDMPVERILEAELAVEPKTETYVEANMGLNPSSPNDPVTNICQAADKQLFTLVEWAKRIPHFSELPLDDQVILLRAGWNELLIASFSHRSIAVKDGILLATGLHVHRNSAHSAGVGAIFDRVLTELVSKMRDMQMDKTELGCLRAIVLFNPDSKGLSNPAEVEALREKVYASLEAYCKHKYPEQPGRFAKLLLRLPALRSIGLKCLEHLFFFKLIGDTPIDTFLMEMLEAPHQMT

[8] = qHTS assay for small molecule antagonists of retinoid X receptor alpha signaling (AID 588546; active = well fitted inhibition curve with a large enough effect in the signal ratio, with a control signal flat, not every such curve was filed as active; the % refers to the signal ratio;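 also: cells stimulated with 9-cis-retinoic acid as agonist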); settings: HEK293T RXRa-UAS-bla, beta-lactamase ratio, antagonist mode; measured here: W530 green channel, cytotoxicity proxy
Summary of the method: (§1)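 Beta-lactamase reporter inhibition, read as CCF4 fluorescence ratio (ex 405, em 460/530 nm) after 2 h at RT. HEK293T UAS-bla cells, 2500/well, were stimulated with 9-cis-RA at 500 or 100 nM final alongside test compound for 18 h at 37 C.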

[9] = target: Retinoic acid receptor RXR-alpha (Homo sapiens) (UniProt P19793); test: as above; settings: HEK293T RXRa-UAS-bla, beta-lactamase ratio, antagonist mode
Summary of the method: as §1

For `O=C(O)c1c(Cl)c(Cl)c(Cl)c(Cl)c1-c1c2cc(I)c(=O)c(I)c-2oc2c(I)c(O)c(I)cc12`, the Potency [1] was 12.6 µM (active), the Potency [2] was 25.6 µM (active) and the Potency [3] was “inactive”.
For `COc1ccccc1N1CCN(CCCNc2cc(=O)n(C)c(=O)n2C)CC1`, the Potency [1] was “inactive”, the Potency [2] was “inactive” and the Potency [3] was “inactive”. The Potency [4] was “inactive”.
In the case of `O=c1cc(-c2ccc(O)cc2)oc2cc(O)cc(O)c12`, the outcome [5] is reported as “inactive”, the activity change % (negative = inhibition) [6] is reported as -28.1% (inactive) and the Potency [1] is reported as “inactive”.
In the case of `CC(C(=O)O)c1ccc(-c2ccccc2)c(F)c1` (stereo not given), the Potency [1] is reported as “inactive”.
For `O=c1cc(-c2ccccc2)oc2cc(O)cc(O)c12`, the outcome [5] was “inactive”.
For `OC[C@@H](O)[C@H](O)[C@H](O)[C@@H](O)CO`, the Potency [1] was “inactive”.
For `CC(=O)O[C@]1(C(C)=O)CC[C@H]2[C@@H]3C=C(Cl)C4=CC(=O)[C@@H]5C[C@@H]5[C@]4(C)[C@H]3CC[C@@]21C`, the outcome [5] was “inactive”, the activity change % (negative = inhibition) [6] was 13.7% (inactive) and 12.8% (inactive) and the Potency [1] was “inactive”. For the same molecule, the Potency [2] was “inactive” and the Potency [3] was “inactive”.
With `CCN1CCC[C@H]1CNC(=O)c1cc(S(N)(=O)=O)ccc1OC` the Potency [1] was “inactive”, the Potency [2] was “inactive” and the Potency [3] was “inactive”. For the same molecule, the Potency [4] was “inactive”.
With `CN(C)CCC(c1ccccc1)c1ccccn1` (stereo not given) the outcome [7] was “inactive”, the outcome [5] was “inactive” and the max response [8] was -6.63%. The max response [9] was -4.45% (inactive), the activity change % (negative = inhibition) [6] was -6.32% (inactive) and the Potency [2] was “inactive”. For the same molecule, the Potency [3] was “inactive” and the Potency [4] was “inactive”.
In the case of `NCCS`, the Potency [1] is reported as “inactive”, the Potency [2] is reported as “inactive” and the Potency [3] is reported as “inactive”. For the same molecule, the Potency [4] was “inactive”.
For `O=C(NCCN1CCOCC1)c1ccc(Cl)cc1`, the Potency [1] was “inactive”, the Potency [2] was “inactive” and the Potency [4] was “inactive”.
In the case of `CCCCCN(C)CCC(O)(P(=O)(O)O)P(=O)(O)O`, the Potency [2] is reported as “inactive”, the Potency [3] is reported as “inactive” and the Potency [4] is reported as “inactive”.
With `CN1[C@@H]2CCC[C@@H]1CC(NC(=O)c1nn(C)c3ccccc13)C2` (stereo not given in full) the Potency [2] was “inactive”.
With `CCN(CC)C(=O)c1ccc(O)c(OC)c1` the Potency [1] was “inactive”, the Potency [2] was “inactive” and the Potency [3] was “inactive”. The Potency [4] was “inactive”.
In the case of `CN1C[C@H]2c3ccccc3Oc3ccc(Cl)cc3[C@@H]2C1`, the Potency [2] is reported as “inactive”.
With `CCOC(=O)O[C@]1(C(=O)OCCl)CC[C@@H]2[C@H]3CCC4=CC(=O)C=C[C@]4(C)[C@@H]3[C@@H](O)C[C@@]21C` the Potency [1] was “inactive”, the Potency [2] was “inactive” and the Potency [3] was “inactive”. For the same molecule, the Potency [4] was “inactive”.
In the case of `COc1ccc(Cc2nccc3cc(OC)c(OC)cc23)cc1OC`, the Potency [2] is reported as “inactive” and the Potency [3] is reported as “inactive”.
For `NC(N)=Nc1nc(CSCC/C(N)=N/S(N)(=O)=O)cs1`, the Potency [2] was “inactive”, the Potency [3] was “inactive” and the Potency [4] was “inactive”.

Source: PubChem BioAssay (NCATS)
